# Results: PubChem BioAssay
# Several values for one entry are separate records, joined by “and”; a condition that tells them apart may be missing. Equal entries are not always repeated. Activity calls are given as the source filed them. Rule as the data show it, unless noted: active = nuclear beta-catenin stimulation mostly above about 4.2% (no sharp cut-off); inactive = mostly below about 10%.
# Tests used:
# [1] = stimulators of nuclear beta-catenin in C2C12, primary screen, imaging, WNT3A-conditioned medium, mouse C2C12, NPC library (AID 1117326); conditions: stronger effect = higher value
# [2] = stimulators of insulin release from INS-1E, primary screen, cell-based, 5 mM glucose, NPC library (AID 1117329;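 active = compound raises insulin release from rat beta cells at 5 mM glucose, no numeric limit stated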); conditions: rat INS-1E insulin secretion, at 10 µM, stronger effect = higher value
# [3] = glucagon-like peptide 1 release enhancers, primary assay, NCI-H716 cell line, NPC library (AID 1117341;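 active = compound raises GLP1 secretion from the human gut endocrine cells, with no numeric limit stated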); conditions: NCI-H716 cells, at 10 µM, stronger effect = higher value
# [4] = growth inhibition of GSK3B-pretreated HCT116 cells – cell-based, CellTiter-Glo, 0.2 to 20 µM (AID 1117336;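 active = compounds lowering colon cancer cell viability after pretreatment blocking the GSK3B kinase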); conditions: HCT116 viability after GSK3B inhibitor, at 20 µM, stronger effect = higher value
# [5] = HCT116 colon cancer cell growth inhibition, primary screen, CellTiter-Glo luminescence, NPC library (AID 1117342;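 active = compounds that lower survival of HCT116 colon cancer cells in the luminescence readout, no numeric limit stated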); conditions: at 20 µM (top of the series)
# [6] = CellTiter-Glo luminescent readout of SW480 viability loss, NPC library primary (AID 1117343;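 active = compounds that lower viability of the colon cancer cells in the luminescence readout, with no numeric limit stated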); conditions: CellTiter-Glo luminescence; at 20 µM (top of the series) unless noted
# [7] = decreased DLD-1 cellular survival, CellTiter-Glo luminescent readout, NPC compound collection, primary HTS (AID 1117346;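 active = compounds that lower survival of DLD-1 colon cancer cells in the luminescence readout, no cutoff given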); conditions: DLD-1 viability, CellTiter-Glo luminescence; at 20 µM (top of the series)
# [8] = sensitizers of A549 cells to miR-34 induction, primary screen, imaging, A549 dox-inducible miR-34, nuclei and caspase counts (AID 1347080;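 active = compounds whose cell count with miR-34 switched on is under 0.7 times the count with it off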); conditions: A549 miR-34 inducible, Hoechst nuclei count, 48 h
# [9] = survival rescue of mitochondrial mutant cells in low glucose, primary screen, MELAS cybrids, Rieske KO mouse fibroblasts, CellTiter-Glo (AID 1508586;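 active = mean z-score across replicates of 1.96 or higher in either the MELAS or the Rieske mutant cell line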;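 also: z relative to plate mean and SD of compound and empty wells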)
# [10] = inhibition of endothelial tube formation, primary screen, imaging, VEGF stimulated, CD31 staining, tube area, NPC library (AID 1117340;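 active = compound that reduces growth-factor-driven endothelial tube area in a mixed cell culture, no cutoff stated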); conditions: VEGF-stimulated ADSC/ECFC co-culture, at 10 µM, stronger effect = higher value
# [11] = biological target: Mitogen-activated protein kinase 7 (Homo sapiens) (UniProt Q13164); assay: ERK5 transactivation activators in reporter cells, primary screen, cell-based, HTS (AID 1508626;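 active = luciferase signal above three times the same-plate solvent-only control wells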;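 also: luciferase driven by Gal4-ERK5 fusion binding five Gal4 sites before minimal TATA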); conditions: HeLa Gal4-ERK5 transactivation, 18 h, at 5 µM, stronger effect = higher value
# Sequence of Mitogen-activated protein kinase 7 (Homo sapiens) (Q13164 whole entry, looked up, the tested form may be a part): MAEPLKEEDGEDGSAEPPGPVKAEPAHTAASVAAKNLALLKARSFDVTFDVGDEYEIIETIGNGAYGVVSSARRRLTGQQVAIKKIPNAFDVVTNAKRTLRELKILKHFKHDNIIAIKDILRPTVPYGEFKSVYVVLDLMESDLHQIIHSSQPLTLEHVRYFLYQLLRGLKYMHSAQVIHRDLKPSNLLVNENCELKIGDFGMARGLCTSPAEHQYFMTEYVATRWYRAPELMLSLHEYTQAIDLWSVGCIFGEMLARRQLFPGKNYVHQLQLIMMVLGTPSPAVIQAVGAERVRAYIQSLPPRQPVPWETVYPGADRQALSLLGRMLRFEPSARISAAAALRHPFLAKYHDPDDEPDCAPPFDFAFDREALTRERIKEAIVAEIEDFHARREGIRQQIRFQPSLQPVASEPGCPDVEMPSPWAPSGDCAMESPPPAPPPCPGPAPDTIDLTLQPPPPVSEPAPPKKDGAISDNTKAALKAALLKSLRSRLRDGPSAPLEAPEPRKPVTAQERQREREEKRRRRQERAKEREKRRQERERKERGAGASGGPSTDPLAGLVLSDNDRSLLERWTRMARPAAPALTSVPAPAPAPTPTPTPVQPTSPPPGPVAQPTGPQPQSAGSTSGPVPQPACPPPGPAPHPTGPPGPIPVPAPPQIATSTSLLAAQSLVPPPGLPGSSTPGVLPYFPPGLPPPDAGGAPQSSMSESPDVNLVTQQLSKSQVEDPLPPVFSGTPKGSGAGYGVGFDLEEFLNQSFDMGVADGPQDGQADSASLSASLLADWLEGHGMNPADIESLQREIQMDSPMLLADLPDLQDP
# [12] = biological target: NAD(+) hydrolase SARM1 (Homo sapiens) (UniProt Q6SZW1); assay: SARM1 TIR NADase inhibitors, cell lysate, NAD-Glo luminescence (AID 1508614;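 active = compound whose remaining NAD level is above about 45 nM, limit read from the data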;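 also: higher remaining NAD means stronger inhibition of SARM1 NADase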); conditions: SAM-TIR HEK293T lysate NADase, at 1 µM, stronger effect = higher value
# Sequence of NAD(+) hydrolase SARM1 (Homo sapiens) (Q6SZW1 whole entry, looked up): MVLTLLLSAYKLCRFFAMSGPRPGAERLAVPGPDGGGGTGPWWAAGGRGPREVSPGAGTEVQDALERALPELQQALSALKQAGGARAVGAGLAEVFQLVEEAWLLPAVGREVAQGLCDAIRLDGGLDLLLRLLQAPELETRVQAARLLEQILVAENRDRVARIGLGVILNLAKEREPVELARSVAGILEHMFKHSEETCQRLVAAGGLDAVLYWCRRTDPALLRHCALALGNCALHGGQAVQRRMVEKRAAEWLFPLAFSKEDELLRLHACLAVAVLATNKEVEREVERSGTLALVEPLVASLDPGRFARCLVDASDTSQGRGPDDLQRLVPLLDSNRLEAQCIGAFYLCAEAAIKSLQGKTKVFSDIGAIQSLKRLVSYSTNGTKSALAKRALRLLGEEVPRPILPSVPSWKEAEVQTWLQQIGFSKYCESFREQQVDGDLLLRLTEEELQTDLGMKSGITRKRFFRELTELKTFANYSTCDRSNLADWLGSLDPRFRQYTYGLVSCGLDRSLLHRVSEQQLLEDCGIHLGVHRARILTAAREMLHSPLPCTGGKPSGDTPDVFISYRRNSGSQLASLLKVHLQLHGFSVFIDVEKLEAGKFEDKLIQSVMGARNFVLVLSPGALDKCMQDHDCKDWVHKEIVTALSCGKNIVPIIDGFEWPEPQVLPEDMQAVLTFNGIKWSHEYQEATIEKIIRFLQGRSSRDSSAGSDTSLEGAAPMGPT
# [13] = polyglutamine-triggered caspase-3 activation inhibitors, cell-based (AID 1583); conditions: polyglutamine-induced caspase-3 activation, cell assay; stronger effect = higher value;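 tested at 10 µM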
# [14] = liver-stage malaria parasite growth inhibition, primary screen, cell-based, HepG2, luciferase luminescence, HepG2 viability (AID 624349; in the data active = parasite load remaining mostly below about 12%, no sharp cut-off; inactive = mostly above about 10%;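 also: 100% = mean of DMSO negative control wells on the same plate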); conditions: P. berghei liver stage in HepG2, luciferase luminescence, concentration not given here; parasite load remaining: stronger effect = lower value; viability: measured here: HepG2 viability without parasites
# [15] = biological target: 6-phosphogluconate dehydrogenase, decarboxylating (Homo sapiens) (UniProt P52209); assay: 6PGD enzyme inhibitors, primary screen, biochemical, human, recombinant enzyme, NADPH absorbance (AID 1159550;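 active = at least 20% inhibition of 6-phosphogluconate dehydrogenase activity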); conditions: recombinant 6PGD, NADPH absorbance 341 nm; at 10 µM; stronger effect = higher value
# Sequence of 6-phosphogluconate dehydrogenase, decarboxylating (Homo sapiens) (P52209 whole entry, looked up): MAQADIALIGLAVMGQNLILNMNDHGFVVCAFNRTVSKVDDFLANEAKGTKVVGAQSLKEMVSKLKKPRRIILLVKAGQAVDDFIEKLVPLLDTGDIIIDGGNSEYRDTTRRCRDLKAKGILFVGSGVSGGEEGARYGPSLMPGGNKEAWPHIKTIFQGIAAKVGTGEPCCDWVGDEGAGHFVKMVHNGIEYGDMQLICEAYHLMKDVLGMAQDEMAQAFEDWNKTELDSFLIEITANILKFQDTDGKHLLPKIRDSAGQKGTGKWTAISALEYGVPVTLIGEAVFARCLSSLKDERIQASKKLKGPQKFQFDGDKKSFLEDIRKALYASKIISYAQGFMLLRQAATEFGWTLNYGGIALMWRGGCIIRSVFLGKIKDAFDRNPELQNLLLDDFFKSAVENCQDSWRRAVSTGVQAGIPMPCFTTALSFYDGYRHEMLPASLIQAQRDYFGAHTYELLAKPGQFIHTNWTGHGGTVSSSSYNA
# [16] = differential killing of epithelial or mesenchymal cells, primary screen, imaging, PC-3E GFP, TEM4-18 mCherry, co-culture (AID 1345086;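 active = compounds killing one labelled cell type while sparing the other, by normalised counts and ratio limits, not self-fluorescent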;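 also: cells exposed to compound for 72 h before imaging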;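 as to red/green cell ratio (normalised): normalised mesenchymal count divided by normalised epithelial count so high means epithelial killing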); conditions: imaging cell counts, at 1 µM
# [17] = stronger effect = lower value, cell number ratio, induced over uninduced
# [18] = measured here: relative caspase fold change +Dox/-Dox
# [19] = measured here: total cells with miR-34 induction, stronger effect = lower value
# [20] = measured here: total cells without miR-34 induction
# [21] = MELAS cybrid survival, CellTiter-Glo 48 h, stronger effect = higher value
# [22] = Rieske KO mouse fibroblast survival, CellTiter-Glo 72 h
compound,measurement,setting,value
CCC1Nc2cc(Cl)c(S(N)(=O)=O)cc2S(=O)(=O)N1 (centres undefined),nuclear beta-catenin stimulation,[1]; at 10 µM,-0.1% (inactive)
same,nuclear beta-catenin stimulation,"[1]; stimulation, at 2 µM",-1.8%
same,insulin secretion stimulation,[2],0.25% (inactive)
same,GLP1 secretion stimulation,[3],2% (inactive)
Cc1c(-c2ccc(O)cc2)n(Cc2ccc(OCCN3CCCCCC3)cc2)c2ccc(O)cc12,nuclear beta-catenin stimulation,[1]; at 10 µM,-3.3% (active)
same,nuclear beta-catenin stimulation,"[1]; stimulation, at 2 µM",44.5%
same,insulin secretion stimulation,[2],4.3% (inactive)
same,viability decrease,[4],99.8% (active)
same,inhibition of viability,[5],99.7% (active)
same,viability decrease (inhibition),[6],102% (active)
same,viability decrease (inhibition),[7],101% (active)
same,fold change,[8]; [17],0.919 (inactive)
same,fold change,[8]; [18],0.888
same,cell count,[8]; [19],6380
same,cell count,[8]; [20],6940
same,z-score,[9]; [21],-0.437 (inactive)
same,z-score,[9]; [22],0.502
CC(C)=CCCC(C)=CCCC(C)=CCCC=C(C)CCC=C(C)CCC=C(C)C,nuclear beta-catenin stimulation,[1]; at 10 µM,-0.4% (inactive)
same,nuclear beta-catenin stimulation,"[1]; stimulation, at 2 µM",1.7%
same,insulin secretion stimulation,[2],0.6% (inactive)
same,GLP1 secretion stimulation,[3],-1.9% (inactive)
CC(=O)N(c1onc(C)c1C)S(=O)(=O)c1ccc(N)cc1,nuclear beta-catenin stimulation,[1]; at 10 µM,0.7% (inactive)
same,nuclear beta-catenin stimulation,"[1]; stimulation, at 2 µM",0.2%
same,insulin secretion stimulation,[2],-0.8% (inactive)
same,viability decrease,[4],-73.1% (inactive)
same,tube area decrease,[10],-1% (inactive)
same,GLP1 secretion stimulation,[3],-0.8% (inactive)
same,inhibition of viability,[5],-3.87% (inactive)
same,viability decrease (inhibition),[6],30.4% (inactive)
same,viability decrease (inhibition),[7],5.3% (inactive)
same,luciferase signal,[11],40 AU (inactive)
O=C(O)c1cc(N=Nc2ccc(O)c(C(=O)O)c2)ccc1O,nuclear beta-catenin stimulation,[1]; at 10 µM,1.3% (inactive)
same,nuclear beta-catenin stimulation,"[1]; stimulation, at 2 µM",8.5%
same,insulin secretion stimulation,[2],0.9% (inactive)
same,viability decrease,[4],15.9% (inactive)
same,inhibition of viability,[5],20.6% (inactive)
same,viability decrease (inhibition),[6],-10.4% (inactive)
same,viability decrease (inhibition),[7],18.3% (inactive)
same,fold change,[8]; [17],0.936 (inactive) and 1.24 (inactive)
same,fold change,[8]; [18],0.766 and 0.877
same,cell count,[8]; [19],9060 and 9000
same,cell count,[8]; [20],9680 and 7270
same,z-score,[9]; [21],-0.277 (inactive)
same,z-score,[9]; [22],-0.199
same,remaining NAD,[12],10 nM (inactive)
C=CCCCCCCCCC(=O)OC,nuclear beta-catenin stimulation,[1]; at 10 µM,2.7% (inactive)
same,nuclear beta-catenin stimulation,"[1]; stimulation, at 2 µM",2%
same,insulin secretion stimulation,[2],2.85% (inactive)
same,GLP1 secretion stimulation,[3],1.2% (inactive)
Cc1ccc(O)cc1,inhibition,[13],26.8%
same,parasite load remaining,[14],125% (inactive) and 76.1% (inactive)
same,viability,[14],68.3% and 96.4%
same,nuclear beta-catenin stimulation,[1]; at 10 µM,0.9% (inactive)
same,nuclear beta-catenin stimulation,"[1]; stimulation, at 2 µM",13.3%
same,viability decrease,[4],4.4% (inactive)
same,tube area decrease,[10],-11.8% (inactive)
same,inhibition of viability,[5],13.6% (inactive)
same,viability decrease (inhibition),[6],-6.4% (inactive)
same,viability decrease (inhibition),[7],-0.4% (inactive)
same,inhibition,[15],-1.83% (inactive)
same,red/green cell ratio (normalised),"[16]; actives lie on both sides, counts scaled to control wells, 1 = unselective",1.31 (inactive)
same,normalised cell number,[16]; measured here: epithelial PC-3E GFP cell survival,1.05
same,normalised cell number,[16]; measured here: mesenchymal TEM4-18 mCherry cell survival,1.37
same,fold change,[8]; [17],0.843 (inactive)
same,fold change,[8]; [18],3.01
same,cell count,[8]; [19],10700
same,cell count,[8]; [20],12700
Cn1cc(S(C)=O)c(=O)c2ccc(F)cc21 (centres undefined),nuclear beta-catenin stimulation,[1]; at 10 µM,0.3% (inactive)
same,nuclear beta-catenin stimulation,"[1]; stimulation, at 2 µM",10.4%
same,viability decrease,[4],-6.9% (inactive)
same,tube area decrease,[10],1.1% (inactive)
same,inhibition of viability,[5],4.2% (inactive)
same,viability decrease (inhibition),[6],-1.3% (inactive)
same,viability decrease (inhibition),[7],-1.8% (inactive)
